# Test results taken from PubChem BioAssay (NCI).
# Compounds without any hit were thinned out: in the full panel of roughly 83,000, 20% have a hit.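 How to read the values: 0–100, growth inhibition (40 = 60% inhibited); 0, no net growth; -100 to 0, cell death (-40 = 40% of starting cells died; -100 = all dead).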 Values without a mark were called inactive. Active and inactive are the calls of the source. The calls were made as follows: active = growth percent below 10; inactive = the rest.
# Columns and labels:
# Assay in all cases: NCI-60 one-dose screen, 48 h (100 = growth as untreated, 0 = no growth, -100 = all killed)
# Settings in all cases: 10 µM unless noted
# T-47D breast = tested on: T-47D breast
# BT-549 breast = tested on: BT-549 breast
# MDA-MB-435 melanoma = tested on: MDA-MB-435 melanoma
# SW-620 colon = tested on: SW-620 colon
# MCF7 breast = tested on: MCF7 breast
# HCT-116 colon = tested on: HCT-116 colon
# HCC-2998 colon = tested on: HCC-2998 colon
# KM12 colon = tested on: KM12 colon
Structure (SMILES),growth (T-47D breast),growth (BT-549 breast),growth (MDA-MB-435 melanoma),growth (SW-620 colon),growth (MCF7 breast),growth (HCT-116 colon),growth (HCC-2998 colon),growth (KM12 colon)
Nc1ncc(C#Cc2cncc(NC(=O)c3cccc(C(F)(F)F)c3)c2)c2cccnc12,76.3%,63.1%,22.9%,49.3%,4.41% (active),21.8%,47.1%,19%
COc1cc2nc(-c3ccc(C(F)(F)F)cc3)cc(OCCCN3CCC(O)CC3)c2cc1OC,24.7%,26.5%,-29% (active),15.9%,37.3%,15%,52.5%,26.5%
O=C(O)/C=C\C(=O)N1C/C(=C\c2ccccc2Cl)C(=O)/C(=C/c2ccccc2Cl)C1,7.54% (active),-57% (active),-11.3% (active),-50% (active),3.37% (active),-97.2% (active),-91.8% (active),-71.9% (active)
COc1cc(-c2nc3occn3c2-c2ccnc(NCCNS(=O)(=O)c3ccc(Cl)cc3)n2)ccc1F,51.6%,95.5%,62.2%,109%,65.5%,63.6%,103%,86.9%
O=C(Nc1nc2ccc(C(=O)N3CCN(c4ccc(Cl)c(Cl)c4)CC3)cc2s1)c1ccc(NCCc2ccccc2)c([N+](=O)[O-])c1,84.4%,108%,111%,103%,96.7%,95%,105%,107%
CN1CCN(C(=O)[C@]2(C)CC[C@]3(C)CC[C@]4(C)C(=CC(=O)[C@@H]5[C@@]6(C)CCC(=O)NC(C)(C)[C@@H]6CC[C@]54C)[C@@H]3C2)CC1,79.9%,87.2%,100%,96.4%,91.8%,93.1%,113%,98.1%
CCCCCN1C=C/C(=C\C(=O)N(C)c2cccc3ccccc23)c2ccccc21,87.9%,99.4%,100%,94.3%,91.3%,86.9%,102%,103%
CCCCCCCCCCCC(=O)C(CCCCCCCCCC)C(=O)Nc1ccccc1 (stereo not drawn),92.1%,114%,110%,107%,108%,93.8%,101%,106%
C[C@]12CCc3nc(Nc4cccc(O)c4)sc3C1=CC[C@@H]1[C@@H]2CC[C@]2(C)/C(=N\NC(N)=S)CC[C@@H]12,19.5%,7.62% (active),5.53% (active),-50% (active),-39.3% (active),-61.8% (active),65.3%,13.5%
Cc1ccc2nc3c(cc2c1)CSc1nnc(-c2ccc[nH]c2=S)n1N3,90.8%,97.4%,88.2%,102%,94.4%,92.5%,107%,99.7%
CCCCCCCCOc1ccc(/C=N/Nc2cc(C)nc3ccc(Cl)cc23)cc1,56%,111%,-19.8% (active),-70.4% (active),-69.7% (active),-69.9% (active),-58.6% (active),-72.9% (active)
CO[C@@H]1[C@H](N(C)C(=O)c2ccccc2)C[C@@H]2O[C@]1(C)n1c3ccccc3c3c4c(c5c6ccccc6n2c5c31)C(=O)NC4=O,40.5%,45%,45.9%,18.6%,42%,25.8%,61.9%,21.8%
COc1cc(OC)c(/C=C/C(=O)c2ccc(Nc3ncnc4ccccc34)cc2)c(OC)c1,36.2%,-29.3% (active),-79.1% (active),-66.8% (active),0.53% (active),-33.7% (active),38.3%,6.21% (active)
S=c1[nH]cccc1-c1nnc2n1Nc1nc3ccc(Cl)cc3cc1CS2,89.5%,96.3%,103%,98.8%,86.5%,86.6%,106%,104%
Cc1cc(NC(=O)c2cnc(N3CCN(CCOCCOCCOCCOCCC(=O)N[C@H](C(=O)N4C[C@H](O)C[C@H]4C(=O)N[C@@H](C)c4ccc(-c5scnc5C)cc4)C(C)(C)C)CC3)cn2)c2ncccc2c1,20.2%,-37.3% (active),-68.3% (active),-39.9% (active),4.01% (active),-60.3% (active),-80.6% (active),-64.6% (active)
COc1ccc(CC(C)=C(c2ccc(OCCN(C)C)cc2)c2ccc(OCCN(C)C)cc2)cc1,84.5%,78.3%,61.9%,48.1%,69.7%,22%,89%,75.5%

Structure (SMILES),growth (T-47D breast),growth (BT-549 breast),growth (MDA-MB-435 melanoma),growth (SW-620 colon),growth (MCF7 breast),growth (HCT-116 colon),growth (HCC-2998 colon),growth (KM12 colon)
Nc1nnc(C(=O)c2cnc3n(c2=O)CCCCC3)s1,98.5%,108%,106%,100%,98.8%,103%,106%,105%
O=S(=O)(c1ccc(N/N=C\c2ccccc2)cc1)c1ccc(N/N=C/c2ccccc2)cc1,56%,105%,68.8%,74%,62.9%,52.6%,66.4%,66.9%
COC(=O)C(c1ccccc1)C(CC(=O)c1ccccc1)c1ccccc1 (stereo not drawn),76.2%,108%,88.8%,104%,99.5%,88.8%,96.1%,91.5%
COc1cc(/C=C/C(=O)c2ccc(Nc3ncnc4ccccc34)cc2)cc(OC)c1,117%,26.9%,-39.2% (active),-66.1% (active),0.628% (active),-87.3% (active),-37.6% (active),-49.8% (active)
CC(=O)c1cc2c(N)c(C(=O)Nc3cncc4ccccc34)sc2nc1C,93.8%,105%,43.6%,103%,91.6%,101%,106%,94.3%
COc1cc(C(=O)c2cnc(-c3ccc4cc[nH]c4c3)[nH]2)cc(OC)c1OC,59%,42.9%,-28.4% (active),19.2%,11.3%,-6.9% (active),6.12% (active),-9.92% (active)
CC1(C)CCCN1CCCN1c2ccccc2Sc2ccc(Cl)cc21,68.5%,56.3%,51.5%,79.9%,45.3%,33.3%,56.7%,56.1%
C[C@]12C[C@H]1CC[C@]1(C)[C@@H]2CC[C@@]23C[C@H](CC[C@H]21)[C@@](O)(CO)C3,90.7%,77%,59.1%,109%,97.8%,-71.4% (active),103%,96.5%
Cc1[nH]n(-c2cccc(Cl)c2)c(=O)c1/C=C1\C=Nc2ccc(Br)cc21,-47.4% (active),41.5%,43.9%,17.2%,33.9%,-76% (active),63.5%,47.2%
CCOC(=O)c1c(O)cc(-c2ccccc2)cc1-c1sc(N(C)Cc2ccccc2)nc1Cl,93.5%,42.7%,101%,96.5%,94%,-85.6% (active),103%,104%
O=S(=O)(NCCCNc1nccc(-c2c(-c3cccc(O)c3)nc3occn23)n1)c1ccc(F)cc1,56.3%,87.4%,37.3%,103%,85.2%,56.2%,109%,81.9%
CC(Oc1ccc(C(=O)NS(=O)(=O)C(C)(C)C)cc1C(F)(F)F)c1ccc(Oc2ccccc2)cn1 (stereo not drawn),60.5%,67.2%,-4.12% (active),58.4%,38.9%,60.1%,86.9%,52.7%
NC(=S)N/N=C(/c1ccccc1)c1ccccc1N,43.7%,104%,90.4%,79.2%,39.7%,3.36% (active),113%,98.9%
CC(C)NC(=O)N1C(=O)CCC1NNC(=O)c1ccc([N+](=O)[O-])cc1 (stereo not drawn),94.9%,102%,98.6%,112%,97.8%,95.7%,98.6%,102%
CCN(CC)CCCCCCNc1cc(OC)cc2cccnc12,92.5%,83.9%,17.8%,-64.5% (active),20%,-54.4% (active),84.1%,76%
